According to the supplement of paper PMC6555819:

Assays:
Assay in all cases: PBM binding z-score (relative to random genomic background probes); higher = stronger binding; sequences stand for … in GC…GCGATTGACAGCGTAGAATGAAGG
[1] = tested on: PPARg:RXRa DBDmut IVT, anti-RXR (DBD mutation: RXRa K156A/R161A, NR concentration 270 nM, RXRa partner concentration 90 nM)
Method in brief: (§1)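 For binding z-scores, the reference was random background probes on custom Agilent 4×180K protein-binding microarrays. These arrays were incubated 1 h with ligand-free nuclear receptor dimers in PBS pH 7.4, 2% milk, 0.02% Triton X-100, 1 mM DTT, 0.2 mg/mL BSA and 0.4 mg/ml salmon testes DNA. Fluorescence was scanned after antibody detection of each partner (one per run) and regression-normalized.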

[2] = tested on: PPARg:RXRa IVT, anti-PPARg (NR concentration 270 nM, RXRa partner concentration 90 nM)
Method in brief: as §1

[3] = tested on: PPARg DBDmut:RXRa IVT, anti-PPARg (DBD mutation: PPARg1 K132A/R137A, NR concentration 270 nM, RXRa partner concentration 90 nM)
Method in brief: as §1

[4] = tested on: PPARg DBDmut IVT, anti-PPARg (DBD mutation: PPARg1 K132A/R137A, NR concentration 270 nM)
Method in brief: as §1

[5] = tested on: PPARg homodimer (NR concentration 180 nM)
Method in brief: as §1

[6] = tested on: PXR:RXRa (NR concentration 270 nM, RXRa partner concentration 90 nM)
Method in brief: as §1

[7] = tested on: PXR homodimer (NR concentration 270 nM)
Method in brief: as §1

[8] = tested on: RARa:RXR (NR concentration 270 nM, RXRa partner concentration 90 nM)
Method in brief: as §1

[9] = tested on: RARa homodimer (NR concentration 270 nM)
Method in brief: as §1

[10] = tested on: RARb:RXRa (NR concentration 270 nM, RXRa partner concentration 90 nM)
Method in brief: as §1

[11] = tested on: RARb homodimer (NR concentration 270 nM)
Method in brief: as §1

[12] = tested on: RARg:RXRa (NR concentration 270 nM, RXRa partner concentration 90 nM)
Method in brief: as §1

[13] = tested on: RARg homodimer (NR concentration 270 nM)
Method in brief: as §1

[14] = tested on: RXRa DBDmut IVT, anti-RXR (DBD mutation: RXRa K156A/R161A, NR concentration 90 nM)
Method in brief: as §1

[15] = tested on: RXRa homodimer (NR concentration 180 nM)
Method in brief: as §1

[16] = tested on: THRa:RXRa (NR concentration 90 nM, RXRa partner concentration 90 nM)
Method in brief: as §1

[17] = tested on: THRa homodimer (NR concentration 90 nM)
Method in brief: as §1

[18] = tested on: VDR homodimer (NR concentration 270 nM)
Method in brief: as §1

Sequence	PBM binding z-score [1]	PBM binding z-score [2]	PBM binding z-score [3]	PBM binding z-score [4]	PBM binding z-score [5]	PBM binding z-score [6]	PBM binding z-score [7]	PBM binding z-score [8]	PBM binding z-score [9]	PBM binding z-score [10]	PBM binding z-score [11]	PBM binding z-score [12]	PBM binding z-score [13]	PBM binding z-score [14]	PBM binding z-score [15]	PBM binding z-score [16]	PBM binding z-score [17]	PBM binding z-score [18]
TCATATAGGTAAAAGGTGAAAGGCGGTGTGGTAA	5.24	5.21	3.35	1.06	2.76	1.69	0.582	2.48	1.28	1.79	1.54	1.65	0.736	1.76	2.97	1.56	0.329	0.251
CGTCAAAGTTCAAGGTAACTTAACAGAAAGCAGC	0.535	1.52	0.657	0.0202	2.33	3.79	2.37	3.17	1.69	4.89	3.81	5.06	6.29	4.24	4.36	2.71	0.957	2.74
GGAACGAGGGCAGAGTTGATAGCATCTGTCGACG	2.1	2.85	0.19	-0.602	0.635	-0.0229	-0.145	-0.365	-0.977	1.68	0.448	0.934	1.12	1.49	0.588	0.324	-0.629	0.314
CCTTACGAGTCACTCCAGGTTATAGCATCGGAGT	0.574	0.424	0.623	0.364	1.41	1.2	1.12	0.999	1.56	0.664	0.938	0.686	0.863	0.584	0.475	3.69	1.07	0.838
ATATGTAGGTTACATCCGGGTCATTGAGGCTATG	7.27	7.27	2.02	2.36	1.82	3.65	4.12	3.65	0.615	2.38	3	3.72	2.07	1.25	3.12	3.92	2.69	2.7
TTACCAAGGTGACGGTCGTTGATCCCTCTGTAGA	2.39	3.64	0.228	-0.126	0.25	0.252	-0.877	0.759	-0.412	1.82	1.18	0.607	0.608	-0.779	0.836	2.01	0.865	-0.245
CCTAGCAGGCCAATCTGGGTCTCTCAAGGCTTGA	1.89	1.97	-0.916	-2.13	-1.06	-0.821	-0.804	-0.353	-0.835	0.0483	-0.52	-0.494	-0.505	-0.243	-0.68	0.975	-0.574	-0.65
TTTTGTAGATCAAGCAGGTTAAGAAAGCCTGAGT	0.762	1.22	1.82	1.21	0.487	0.303	0.386	0.469	0.538	0.329	0.054	-0.111	-0.119	-0.757	0.19	0.502	-0.555	0.443
CCGAGTAGGATATGGGGCATTCAGGCAACGGTGA	2.05	2.81	-0.179	-0.813	0.55	-0.236	-0.112	-0.0398	0.174	-0.0937	0.223	-0.15	0.00405	-0.637	0.133	0.16	0.0622	-0.318
TAGCCTAGGTCTTGCGGGCCAGTATAGTGTCGGC	-0.581	-0.0643	-0.303	-0.84	-1.39	-1.05	-1.29	-0.863	-1.17	-0.327	-0.413	-0.507	-0.639	-1.09	-0.623	-0.606	-1.12	-1.13
CCTATTTGGTCAGGAGGTCACACACCGGATATGA	1.91	3.3	1.63	0.887	3.54	4.35	1.72	4.86	2.56	3.94	4.24	5.12	4.67	1.25	5.03	3.54	2.66	2.61
GCTGCTAGGTCAGGTTGGTAAGCTAACGGGTACG	2.81	2.17	-1.03	-1.39	0.662	-0.0241	-0.591	0.597	-0.659	3.09	2.26	2.6	3.55	0.418	1.02	1.7	0.477	0.193
CCTACTGGGCCAAAAAGGTCCTTGATGCCGATAA	3.01	2.44	-0.992	-1.33	-0.196	-0.29	-0.721	-0.161	-0.376	0.177	0.795	-0.28	-0.148	-0.722	-0.259	-0.265	-0.242	-0.393
CTACCAAGGTGAACAAGGTCGGTGATTACTATTC	1.91	2.78	0.327	-0.584	0.38	0.812	0.00939	1.11	0.0895	1.97	1.6	1.22	1.42	0.135	1.23	2.66	1.27	0.361
CCTCGGAGGACAACAGGAGGTCAGAGGTGCCAGA	-0.227	0.737	-1.23	-1.03	1.99	2.36	0.719	2.6	0.638	3	3.4	3.47	3.16	-0.191	2.1	2.88	0.822	1.13
CCTATTAGTTGAACATAAGGGCAACCGAAGCTCG	0.458	0.463	0.856	0.515	1.56	0.574	0.963	0.973	1.2	1.38	1.97	1.48	1.14	0.521	0.64	2.06	1.04	0.571

Sequence	PBM binding z-score [1]	PBM binding z-score [2]	PBM binding z-score [3]	PBM binding z-score [4]	PBM binding z-score [5]	PBM binding z-score [6]	PBM binding z-score [7]	PBM binding z-score [8]	PBM binding z-score [9]	PBM binding z-score [10]	PBM binding z-score [11]	PBM binding z-score [12]	PBM binding z-score [13]	PBM binding z-score [14]	PBM binding z-score [15]	PBM binding z-score [16]	PBM binding z-score [17]	PBM binding z-score [18]
GCTAGCAGGCCATTCGGGTCACTCAATGACGGGC	1.31	1.58	-0.52	-0.659	0.0772	1.83	1.45	1.71	-0.872	1.96	2.3	1.85	1.92	0.641	1.81	3.09	1.75	1.2
TCTCGTAGATCAAAGGTTAAGAAAGCCGAAGCCT	1.73	1.46	-0.063	-0.642	0.726	1.89	-0.203	2.71	0.027	1.69	1.36	1.65	0.587	0.764	2.94	1.14	-0.441	0.265
ATATATAGGTTAGCTGGGGTCATTCAGACTAGGC	6.82	5.96	2.35	1.71	2.62	6.52	3.94	5.27	2.07	3.21	3.92	4.47	3.4	2.09	5.55	5.15	3.63	5.64
GCGACTGGGGCCAAGCAGGTTACCATAAGGTTGG	-0.26	-0.0452	-0.943	-1.96	-0.242	-0.00892	-0.184	0.223	-1.01	1.14	1.2	0.615	0.586	-0.252	0.329	1.3	0.0537	0.051
CTCGAGAGGTCGGTTGAGGTGAGTATACGGATAA	0.581	0.606	-0.792	-0.363	0.728	3.5	0.389	2.64	-0.682	2.05	1.99	2.11	2.3	1.57	2.06	5	1.39	1.16
AGAATGCGGTTAAGATCAGGGAAACAGAATACAT	-0.441	-0.00811	0.624	0.11	0.393	-0.295	-0.312	-0.225	0.513	-0.152	-0.126	0.0483	0.299	-0.536	-0.0604	0.164	-0.363	-0.162
CGAACTAGGTCAAGGACAGTGAATCTCCGCACGC	8.2	8.25	4.79	1.98	2.91	1.18	-0.052	2.3	0.629	3.94	3.01	3.95	4.49	1.42	2.57	3.25	2.14	0.847
TAGCCTAGGTCATTCAGGGGCCAGTACAGAAAGC	1.84	2.77	-0.186	0.258	1.6	2.52	-0.228	3.86	-0.153	3.9	3.28	5.87	4.35	1.94	2.7	3.4	0.784	1.56
TCTAGCCGGCCAGAGGGTCACTCAAGAGGTACGG	0.224	-0.0177	-0.893	-1.23	0.24	1.48	-0.354	2.24	-0.43	2.08	2.6	2.42	2.26	-0.0421	2.31	1.44	-0.64	-0.169
TCTGGTAGGTCAACGATGGTCAGCTAATCTGCTA	5.2	5.77	1.81	0.722	2.39	2.25	0.21	2.78	0.843	4.16	3.75	4.31	4.78	1.26	3.49	2.98	0.7	0.622
TGACCAAGGTGAAGGTCGTTGATCCCTCTGTAGA	1.27	2.71	-0.305	-0.387	0.818	1.26	-0.313	1.8	-0.922	2.11	1.87	1.64	1.25	-0.322	1.84	2.37	0.58	0.744
TCTTGTAGATCGAAGGTTAAGAAAGCCGAAGCCT	1.1	1.32	-0.629	-0.226	0.155	0.143	-0.658	0.948	-0.208	0.667	0.0841	0.243	-0.136	0.423	0.859	0.418	-0.559	-0.284
CACACTAGGTCACCGGAAGGTCAAAGTCCGCATG	7.26	8.19	3.49	0.952	7.05	6.16	2.43	7.66	2.69	5.52	5.83	8.21	7.39	2.24	6.53	4.79	3.54	3.61
ATATGTAGGTTACATACGGGTCATTCAGGCTATG	7.45	7.06	2.47	2.75	1.74	3.1	0.979	3.65	0.636	2.33	2.71	4.44	2.41	0.906	3.48	2.73	0.593	2.29
TCGAGTTGGTTAGGGGCATTCAGAATGGCGTCGA	0.816	-0.123	-0.765	-0.477	0.182	1.14	2.82	0.232	0.104	0.514	0.661	-0.158	-0.398	1.95	0.163	0.835	0.169	3.32
